Data as given in PubChem BioAssay (Tox21).
Records with an inconclusive call do not appear. The source made the active and inactive calls. Unless noted, calls follow the shape of the full dose curve.

What was measured:
[1] = Nuclear factor erythroid 2-related factor 2/antioxidant responsive element (Nrf2/ARE) small molecule agonists: qHTS cell viability counter screen in human keratinocytes (AID 1919968; active = well fitted curve in the direction sought with a large enough effect in the repeat runs; an effect the other way counts as inactive or inconclusive; also: nearly all actives have a fitted effect of over 55% in size)
Procedure, shortened: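 After a 5 h attachment period, ARE-reporter keratinocytes were dosed with compounds in DMSO and then cultured 23 h at 37 C. Cell viability came from CellTiter-Fluor signal read after a further 1 h.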

[2] = Nuclear factor erythroid 2-related factor 2/antioxidant responsive element (Nrf2/ARE) small molecule agonists: luciferase reporter gene qHTS assay in human keratinocytes (AID 1919969); also: nearly all actives have a fitted effect of over 35% in size
[3] = molecular target: Gonadotropin-releasing hormone receptor (Homo sapiens) (UniProt P30968); assay: Human gonadotropin-releasing hormone receptor (GnRHR) small molecule agonists, calcium flux assay in GnRHR-HEK293 cells (AID 1920063); also: nearly all actives have a fitted effect of over 35% in size
Chain of Gonadotropin-releasing hormone receptor (Homo sapiens) (P30968 whole entry, looked up): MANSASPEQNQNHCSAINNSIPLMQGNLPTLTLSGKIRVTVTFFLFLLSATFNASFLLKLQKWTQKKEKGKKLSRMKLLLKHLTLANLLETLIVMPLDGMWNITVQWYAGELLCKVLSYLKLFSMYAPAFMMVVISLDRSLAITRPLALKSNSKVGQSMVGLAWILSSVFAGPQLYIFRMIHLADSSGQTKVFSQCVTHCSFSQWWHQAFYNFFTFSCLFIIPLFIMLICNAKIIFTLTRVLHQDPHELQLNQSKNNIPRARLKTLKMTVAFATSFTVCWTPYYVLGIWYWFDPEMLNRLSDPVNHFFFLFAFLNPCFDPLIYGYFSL
Procedure, shortened: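 We seeded human GnRHR-expressing HEK293 cells for 18 hours, loaded them with calcium dye for an hour at 37 C, added test compounds, and recorded fluorescence intensity kinetically for three minutes.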

[4] = molecular target: KiSS-1 receptor (Homo sapiens) (UniProt Q969F8); assay: Human kisspeptin (KISS1R) small molecule agonists, calcium flux assay in KISS1R-HEK293 cells (AID 1920064; active = well fitted curve in the direction sought with a large enough effect in the repeat runs; an effect the other way counts as inactive or inconclusive)
Chain of KiSS-1 receptor (Homo sapiens) (Q969F8 whole entry, looked up): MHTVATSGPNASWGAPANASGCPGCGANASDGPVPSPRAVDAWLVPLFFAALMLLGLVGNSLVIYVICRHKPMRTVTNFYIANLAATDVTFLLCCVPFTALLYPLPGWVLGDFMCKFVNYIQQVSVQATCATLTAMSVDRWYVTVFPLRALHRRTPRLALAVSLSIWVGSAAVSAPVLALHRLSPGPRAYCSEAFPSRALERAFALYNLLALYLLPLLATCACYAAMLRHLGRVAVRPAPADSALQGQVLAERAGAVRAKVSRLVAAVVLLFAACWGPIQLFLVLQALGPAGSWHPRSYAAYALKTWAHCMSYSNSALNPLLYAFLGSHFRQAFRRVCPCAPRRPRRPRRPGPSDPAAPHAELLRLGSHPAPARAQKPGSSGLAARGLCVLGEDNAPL
Procedure, shortened: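 Kinetic calcium assay, 1 s sampling over 3 min at Ex/Em 480/540, in HEK293 cells engineered with human KISS1R; compounds delivered in DMSO after 1 h dye loading.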

[5] = G protein-coupled receptor (GPCR) small molecule agonists, calcium flux assay: HEK293 wild type cell line counter screen (AID 1920065)
Procedure, shortened: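 Calcium-sensitive dye, loaded 1 h at 37 C into cells cultured 18 h, reports compound-evoked calcium release as fluorescence (Ex/Em 480/540), measured over 3 min. Agonist mode; 15-point titrations, triplicate.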

[6] = p53 small molecule agonists, cell-based qHTS assay with human liver microsomes (AID 1963577)
Procedure, shortened: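 p53RE-bla cells, 4,000/well, compound added after 5 h, with human liver microsomes 0.5 mg/mL and NADPH 0.5 mg/mL final; 16 h at 37 C, then LiveBLAzer 2 h RT, fluorescence.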

[7] = p53 small molecule agonists, cell-based qHTS assay with rat liver microsomes (AID 1963578)
Procedure, shortened: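 p53RE-bla cells, 4,000/well, pre-incubated 5 h, then given compounds plus rat liver microsomes (0.5 mg/mL final) and NADPH (0.5 mg/mL final). Incubation 16 h at 37 C; beta-lactamase reporter read by LiveBLAzer fluorescence after 2 h at room temperature.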

[8] = p53 small molecule agonists, cell-based qHTS assay with human liver microsomes: qHTS cell viability counter screen (AID 1963579); also: nearly all actives have a fitted effect of over 45% in size
Procedure, shortened: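 p53RE-bla cells, 4,000/well, dosed 5 hours after plating, with human liver microsomes (0.5 mg/mL final) plus NADPH (0.5 mg/mL final), 16 hours at 37 C. Viability read as CellTiter-Glo luminescence after 30 min at room temperature.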

[9] = p53 small molecule agonists, cell-based qHTS assay with rat liver microsomes: qHTS cell viability counter screen (AID 1963580); also: nearly all actives have a fitted effect of over 45% in size
Procedure, shortened: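 HCT-116 p53RE-bla, 4,000 cells/well, 5 h pre-incubation; cpd + rat liver microsomes 0.5 mg/mL + NADPH 0.5 mg/mL (final); 16 h, 37 C; CellTiter-Glo, 30 min RT; luminescence.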

[10] = p53 small molecule agonists, cell-based qHTS assay: qHTS cell viability counter screen (AID 1963581); also: nearly all actives have a fitted effect of over 45% in size
Procedure, shortened: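 Following 5 h attachment, HCT-116 p53RE-bla cells took up compound for 16 h at 37 C; the reporter was read with B/G FRET substrate (2 h RT), and viability then via CellTiter-Glo ATP luminescence.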

[11] = p53 small molecule agonists, cell-based qHTS assay (AID 1963582; active = well fitted activation curve with a large enough effect in the signal ratio in the repeat runs, not every such curve was filed as active; the % refers to the signal ratio)
Procedure, shortened: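 In this cell-based concentration-response screen, a p53 response element drives beta-lactamase; cells received DMSO-borne compounds after 5 h culture and were incubated a further 16 h before FRET substrate development.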

[12] = molecular target: 5-hydroxytryptamine receptor 2A (Homo sapiens) (UniProt P28223); assay: 5-hydroxytryptamine receptor 2A (HTR2A) small molecule antagonists, cell-based qHTS assay (AID 1963586); also: nearly all actives have a fitted effect of over 45% in size
Chain of 5-hydroxytryptamine receptor 2A (Homo sapiens) (P28223 whole entry, looked up): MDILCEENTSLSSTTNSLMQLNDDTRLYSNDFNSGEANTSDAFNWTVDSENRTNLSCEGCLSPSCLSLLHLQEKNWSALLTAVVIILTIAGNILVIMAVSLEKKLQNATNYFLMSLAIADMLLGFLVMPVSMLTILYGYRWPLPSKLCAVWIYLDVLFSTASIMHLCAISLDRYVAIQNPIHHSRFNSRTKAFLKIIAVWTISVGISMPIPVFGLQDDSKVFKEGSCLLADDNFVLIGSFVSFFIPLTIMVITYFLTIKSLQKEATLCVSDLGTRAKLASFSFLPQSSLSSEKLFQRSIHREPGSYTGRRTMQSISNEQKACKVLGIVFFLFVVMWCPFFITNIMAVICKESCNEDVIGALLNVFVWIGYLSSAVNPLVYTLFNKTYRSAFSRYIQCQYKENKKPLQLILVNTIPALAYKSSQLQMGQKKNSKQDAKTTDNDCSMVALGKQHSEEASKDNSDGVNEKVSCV
Procedure, shortened: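 Antagonist-mode intracellular calcium assay: DOI (4 nM) added after 5 min compound pre-incubation at room temperature to dye-loaded HTR2A-CHO cells. Fluorescence followed for 3 min, sampled every second.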

[13] = molecular target: 5-hydroxytryptamine receptor 2A (Homo sapiens) (UniProt P28223); assay: 5-hydroxytryptamine receptor 2A (HTR2A) small molecule agonists, cell-based qHTS assay (AID 1963587); also: nearly all actives have a fitted effect of over 30% in size
Procedure, shortened: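 Kinetic calcium-flux fluorescence (2 min, 1 sec intervals) after compound addition in agonist mode. HTR2A-CHO cells were cultured 18 h, then dye-loaded 1 h at 37 C.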

[14] = molecular target: Muscarinic acetylcholine receptor M1 (Homo sapiens) (UniProt P11229); assay: Cholinergic receptor muscarinic 1 (CHRM1) small molecule antagonists, cell-based qHTS assay (AID 1963588); also: nearly all actives have a fitted effect of over 40% in size
Chain of Muscarinic acetylcholine receptor M1 (Homo sapiens) (P11229 whole entry, looked up): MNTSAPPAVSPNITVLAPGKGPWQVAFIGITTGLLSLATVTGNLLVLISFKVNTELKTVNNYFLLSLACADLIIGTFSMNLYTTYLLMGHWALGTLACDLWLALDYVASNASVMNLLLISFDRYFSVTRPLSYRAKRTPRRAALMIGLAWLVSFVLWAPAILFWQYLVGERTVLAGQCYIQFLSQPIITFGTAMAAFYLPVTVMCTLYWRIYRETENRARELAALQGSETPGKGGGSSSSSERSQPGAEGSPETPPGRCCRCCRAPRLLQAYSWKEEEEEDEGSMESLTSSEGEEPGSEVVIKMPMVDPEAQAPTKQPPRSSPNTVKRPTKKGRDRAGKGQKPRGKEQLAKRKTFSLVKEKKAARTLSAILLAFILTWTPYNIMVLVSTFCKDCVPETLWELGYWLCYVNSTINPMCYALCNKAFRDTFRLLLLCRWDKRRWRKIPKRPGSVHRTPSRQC
Procedure, shortened: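 CHRM1-CHO calcium-flux assay, antagonist mode. Cells were seeded 18 h, dye-loaded 1 h at 37 C and given compound for 5 min at RT, then acetylcholine was added at 50nM. FDSS fluorescence was read 3 min; 15 concentrations, three runs.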

[15] = molecular target: Muscarinic acetylcholine receptor M1 (Homo sapiens) (UniProt P11229); assay: Cholinergic receptor muscarinic 1 (CHRM1) small molecule agonists, cell-based qHTS assay (AID 1963589); also: nearly all actives have a fitted effect of over 35% in size
Procedure, shortened: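 Measures agonist-induced intracellular calcium rise. Stable human CHRM1 CHO line, 1 h dye load at 37 C, compounds from DMSO, kinetic fluorescence read.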

[16] = cAMP Responsive Elements (CRE) small molecule agonists, cell-based qHTS assay (AID 1963590)
Procedure, shortened: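 A CRE-responsive beta-lactamase reporter in HEK 293T cells was used. Treatment ran 3 h at 37 C; detection used LiveBLAzer B/G FRET substrate for 2 h at room temperature.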

[17] = cAMP Responsive Elements (CRE) small molecule antagonists, cell-based qHTS assay (AID 1963591; active = well fitted inhibition curve with a large enough effect in the signal ratio in the repeat runs, not every such curve was filed as active; the % refers to the signal ratio)
Procedure, shortened: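 HEK293T cells carrying a CRE-driven beta-lactamase reporter receive compound and NKH477 (0.25 uM final) for 3 h. Fluorescence from LiveBLAzer B/G FRET substrate is read after 2 h at room temperature.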

[18] = molecular target: Beta-2 adrenergic receptor (Homo sapiens) (UniProt P07550); assay: Adrenergic beta2 receptor (ADRB2) small molecule antagonists, cell-based qHTS assay (AID 1963592); also: series mostly up to about 92 µM; nearly all actives have a fitted effect of over 50% in size
Chain of Beta-2 adrenergic receptor (Homo sapiens) (P07550 whole entry, looked up): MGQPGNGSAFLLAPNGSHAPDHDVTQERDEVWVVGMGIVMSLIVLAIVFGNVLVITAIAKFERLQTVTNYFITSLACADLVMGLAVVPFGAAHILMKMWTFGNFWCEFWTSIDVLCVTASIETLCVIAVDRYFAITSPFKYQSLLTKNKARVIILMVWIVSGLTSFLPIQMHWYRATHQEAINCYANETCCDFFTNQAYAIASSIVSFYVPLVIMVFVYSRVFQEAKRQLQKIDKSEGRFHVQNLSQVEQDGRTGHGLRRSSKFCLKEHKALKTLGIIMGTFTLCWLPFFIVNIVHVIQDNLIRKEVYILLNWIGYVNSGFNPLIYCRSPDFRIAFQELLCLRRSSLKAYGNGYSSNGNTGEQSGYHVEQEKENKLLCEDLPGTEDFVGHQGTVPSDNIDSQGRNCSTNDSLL
Procedure, shortened: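 Cells (CHO, stable ADRB2 overexpression) incubated 18-20hr at 37C; compounds added from DMSO; agonist mix (1nM isoproterenol, 100uM IBMX, 25uM Ro-20-1724) added; 0.5hr RT; d2-cAMP and anti-cAMP-cryptate added; 1hr RT; 665/615 nm read.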

[19] = molecular target: Beta-2 adrenergic receptor (Homo sapiens) (UniProt P07550); assay: Adrenergic beta2 receptor (ADRB2) small molecule agonists, cell-based qHTS assay (AID 1963593);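 also: CHO cells stably overexpressing human ADRB2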
Procedure, shortened: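 CHO cells stably over-expressing ADRB2 were plated overnight at 37C, then dosed with compounds plus a stimulation mix containing 100uM IBMX and 25uM Ro-20-1724 for 0.5hr at room temperature. cAMP was measured by HTRF competition, 1hr.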

[20] = molecular target: D(2) dopamine receptor (Homo sapiens) (UniProt P14416); assay: Dopamine D2 receptor (DRD2) small molecule agonists, cell-based qHTS assay (AID 1963594); also: nearly all actives have a fitted effect of over 35% in size
Chain of D(2) dopamine receptor (Homo sapiens) (P14416 whole entry, looked up): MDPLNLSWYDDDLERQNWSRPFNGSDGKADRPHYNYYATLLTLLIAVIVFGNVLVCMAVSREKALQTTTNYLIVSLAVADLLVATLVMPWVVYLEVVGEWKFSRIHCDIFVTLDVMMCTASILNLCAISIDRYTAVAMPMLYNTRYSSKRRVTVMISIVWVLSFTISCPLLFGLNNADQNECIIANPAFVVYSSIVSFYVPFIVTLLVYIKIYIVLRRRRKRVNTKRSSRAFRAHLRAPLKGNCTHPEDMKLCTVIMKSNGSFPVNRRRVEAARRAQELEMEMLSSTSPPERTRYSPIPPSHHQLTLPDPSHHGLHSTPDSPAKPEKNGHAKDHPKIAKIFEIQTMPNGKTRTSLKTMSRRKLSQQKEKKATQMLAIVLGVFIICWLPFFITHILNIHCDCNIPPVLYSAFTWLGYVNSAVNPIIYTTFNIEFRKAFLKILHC
Procedure, shortened: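 cAMP accumulation in DRD2-HEK293 cells measured by HTRF after 1 h detection; compounds added 10 min before NKH477 (200nM […]) forskolin-analogue stimulation, 30 min at room temperature, with Ro20-1724 present at 0.1 mM final.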

Measured: Potency

O=S(O)CO
inactive: all assays above

COc1cc(C=O)ccc1OC(=O)C(C)C
inactive: all assays above

O=C1CCC(=O)N1
inactive: all assays above

NS(=O)(=O)c1ccccc1Cl
inactive: all assays above

CCC(C)=O
inactive: all assays above

CCC(=O)CC
inactive: all assays above

N#C[C@@H]1C[C@@H]2C[C@@H]2N1C(=O)[C@@H](N)C12CC3CC(CC(O)(C3)C1)C2
inactive: all assays above

O=[N+]([O-])c1ccc(Oc2ccc([N+](=O)[O-])cc2)cc1
inactive: all assays above

NC(=O)NNC(N)=O
inactive: all assays above

C[C@@H](O)[C@H]1C(=O)N2C(C(=O)O)=C(SCCN=CN)C[C@H]12
inactive: all assays above

NCCNCCN
inactive: all assays above

CCCCCCCCCCCCCCC(=O)NC(CO)CCCCCCCCCCCCCC (stereo not given)
inactive: all assays above

COCCCOc1cc(C[C@@H](C[C@H](N)[C@@H](O)C[C@H](C(=O)NCC(C)(C)C(N)=O)C(C)C)C(C)C)ccc1OC
inactive: all assays above

Cc1ccc(S(=O)(=O)NC(=O)NC2CCCCCCC2)cc1
inactive: all assays above

Clc1nc(Cl)c(Cl)c(Cl)c1Cl
inactive: all assays above
